± gives the standard deviation of the averaged measurements.
Columns and labels:
Assay in all cases: cell viability (% of vehicle); higher = less cytotoxic
HCI01 [1] = cells of a triple-negative basal-like breast cancer xenograft; settings: 10 µM; 72 h
HCI03 = cells of an ER-positive luminal breast cancer xenograft; settings: 10 µM; 72 h
HCI09 = cells of a triple-negative luminal androgen receptor type breast cancer xenograft; settings: 10 µM; 72 h
HCI11 = cells of an ER-positive luminal breast cancer xenograft; settings: 10 µM; 72 h
HCI13 = cells of an ER-positive luminal breast cancer xenograft; settings: 10 µM; 72 h
HCI16 = cells of a triple-negative basal-like breast cancer xenograft; settings: 10 µM; 72 h
UCD52 [2] = cells of a triple-negative basal-like breast cancer xenograft; settings: 10 µM; 72 h
WHIM2 [3] = cells of a triple-negative basal-like breast cancer xenograft; settings: 10 µM; 72 h
HCI01 [4] = settings: 1 µM; 72 h
UCD52 [5] = settings: 1 µM; 72 h
WHIM2 [6] = settings: 1 µM; 72 h
WHIM30 [7] = cells of a triple-negative basal-like breast cancer xenograft; settings: 1 µM; 72 h
WHIM30 [8] = settings: 10 µM; 72 h

CCC1OC(=O)CC(O)C(C)C(OC2OC(C)C(OC3CC(C)(O)C(O)C(C)O3)C(N(C)C)C2O)C(CC=O)CC(C)C(=O)C=CC(C)=CC1COC1OC(C)C(O)C(OC)C1OC.O=C(O)C(O)C(O)C(=O)O (stereo not drawn) [Tylosin tartrate]
cell viability (HCI01 [1]): 75.1 ± 40 | cell viability (HCI03): 165 | cell viability (HCI09): 88.2 ± 5.5 | cell viability (HCI11): 82.3 | cell viability (HCI13): 97.3 ± 33 | cell viability (HCI16): 126 | cell viability (UCD52 [2]): 85.2 ± 5.8 | cell viability (WHIM2 [3]): 110.8 ± 0.8

NS(=O)(=O)c1cc2c(cc1Cl)NC(C(Cl)Cl)NS2(=O)=O (stereo not drawn) [Trichlormethiazide]
cell viability (HCI01 [1]): 104 ± 57 | cell viability (HCI03): 164 | cell viability (HCI09): 98.053 ± 0.0031 | cell viability (HCI11): 89.9 | cell viability (HCI13): 129.2 ± 0.42 | cell viability (HCI16): 186 | cell viability (UCD52 [2]): 142 ± 9.3 | cell viability (WHIM2 [3]): 141 ± 8.7

CC[C@@]1(O)C(=O)OCc2c1cc1n(c2=O)Cc2cc3c(CN(C)C)c(O)ccc3nc2-1.Cl [Topotecan HCl]
cell viability (HCI01 [4]): 65.4 | cell viability (UCD52 [5]): 93.4 | cell viability (WHIM2 [6]): 49.6 | cell viability (WHIM30 [7]): 41.7 | cell viability (HCI01 [1]): 38 ± 13 | cell viability (HCI09): 35.2 ± 10 | cell viability (HCI11): 51.9 | cell viability (HCI13): 54.7 ± 1.9 | cell viability (HCI16): 69.1 | cell viability (UCD52 [2]): 42 ± 7.3 | cell viability (WHIM2 [3]): 43.7 ± 2.5 | cell viability (WHIM30 [8]): 82.1 ± 9.8

CC(=O)NC1C(N=C(N)N)C=C(C(=O)O)OC1C(O)C(O)CO (stereo not drawn) [Zanamivir]
cell viability (HCI01 [1]): 82.4 ± 58 | cell viability (HCI03): 156 | cell viability (HCI09): 96 ± 12 | cell viability (HCI11): 90.8 | cell viability (HCI13): 108 ± 2.3 | cell viability (HCI16): 113 | cell viability (UCD52 [2]): 90.4 ± 1.5 | cell viability (WHIM2 [3]): 106 ± 31

CC(=O)Nc1ccccc1 [Acetanilide]
cell viability (HCI01 [1]): 76.6 ± 44 | cell viability (HCI03): 163 | cell viability (HCI09): 99.2 ± 7.3 | cell viability (HCI11): 81.8 | cell viability (HCI13): 110 ± 8.1 | cell viability (HCI16): 138 | cell viability (UCD52 [2]): 75.2 ± 13 | cell viability (WHIM2 [3]): 126 ± 14

O=c1[nH]cc(F)c(=O)[nH]1 [Fluorouracil (Adrucil)]
cell viability (HCI01 [1]): 136 ± 18 | cell viability (HCI03): 112 | cell viability (HCI09): 75.1 ± 7.2 | cell viability (HCI11): 167 | cell viability (HCI13): 81.1 ± 6 | cell viability (HCI16): 151 | cell viability (UCD52 [2]): 139.3 ± 0.23 | cell viability (WHIM2 [3]): 106 ± 20

CCc1cnn2c(NCc3ccc[n+]([O-])c3)cc(N3CCCCC3CCO)nc12 (stereo not drawn)
cell viability (HCI01 [4]): 46.8 | cell viability (UCD52 [5]): 29.2 | cell viability (WHIM2 [6]): 38.1 | cell viability (WHIM30 [7]): 34.9 | cell viability (HCI01 [1]): 38.1 ± 3.4 | cell viability (HCI09): 62.5 ± 35 | cell viability (HCI11): 72.6 | cell viability (HCI16): 92.9 | cell viability (UCD52 [2]): 42.1 ± 6.4 | cell viability (WHIM2 [3]): 48.7 ± 12 | cell viability (WHIM30 [8]): 66.2 ± 6.1

CC(O)C(=O)O.CC(O)C(=O)O.CN1CCN(c2ccc3c(c2)NC(=C2C(=O)N=c4cccc(F)c4=C2N)N3)CC1 [Dovitinib Dilactic acid]
cell viability (HCI01 [4]): 103 | cell viability (UCD52 [5]): 89.6 | cell viability (WHIM2 [6]): 96.9 | cell viability (WHIM30 [7]): 77.8 | cell viability (HCI01 [1]): 43.1 ± 5.7 | cell viability (HCI09): 19.9 ± 0.23 | cell viability (HCI11): 66 | cell viability (HCI13): 79 ± 2.3 | cell viability (HCI16): 44.4 | cell viability (UCD52 [2]): 21.9 ± 2.9 | cell viability (WHIM2 [3]): 52.2 ± 12

NC(=O)OCC(COC(N)=O)c1ccccc1 [Felbamate]
cell viability (HCI01 [1]): 71.2 ± 42 | cell viability (HCI03): 137 | cell viability (HCI09): 90.7 ± 10 | cell viability (HCI11): 95.3 | cell viability (HCI13): 103 ± 8.3 | cell viability (HCI16): 101 | cell viability (UCD52 [2]): 81.2 ± 7.7 | cell viability (WHIM2 [3]): 99.5 ± 11

CC1(COc2ccc3c(c2)ncn3-c2ccc3cccc(N4CCC(N)CC4)c3n2)COC1
cell viability (HCI01 [4]): 97.6 | cell viability (UCD52 [5]): 138 | cell viability (WHIM30 [7]): 71.3 | cell viability (HCI01 [1]): 41.1 ± 22 | cell viability (HCI09): 12.7 ± 2.4 | cell viability (HCI13): 26.6 ± 24 | cell viability (UCD52 [2]): 34 ± 9.8 | cell viability (WHIM2 [3]): 35 ± 13 | cell viability (WHIM30 [8]): 60.3 ± 3.4

CN1CCN(CCCN2c3ccccc3Sc3ccc(Cl)cc32)CC1 [Prochlorperazine]
cell viability (HCI01 [1]): 113 ± 3 | cell viability (HCI03): 118 | cell viability (HCI09): 98.8 ± 8.7 | cell viability (HCI11): 91.1 | cell viability (HCI13): 128 ± 17 | cell viability (HCI16): 92.1 | cell viability (UCD52 [2]): 63.7 ± 7.7 | cell viability (WHIM2 [3]): 74.7 ± 5

O=c1cc[nH]c(=O)[nH]1 [Uracil]
cell viability (HCI01 [1]): 120 ± 20 | cell viability (HCI03): 139 | cell viability (HCI09): 116 ± 28 | cell viability (HCI11): 98.8 | cell viability (HCI13): 64.47 ± 0.33 | cell viability (HCI16): 116 | cell viability (UCD52 [2]): 101 ± 7 | cell viability (WHIM2 [3]): 135 ± 11

CC(=O)C1(O)Cc2c(O)c3c(c(O)c2C(OC2CC(N)C(O)C(C)O2)C1)C(=O)c1ccccc1C3=O.Cl (stereo not drawn) [Idarubicin HCl]
cell viability (UCD52 [5]): 32.5 | cell viability (WHIM2 [6]): 28.8 | cell viability (WHIM30 [7]): 41.2 | cell viability (HCI01 [1]): 37.5 ± 5.3 | cell viability (HCI03): 67.6 | cell viability (HCI09): 28.4 ± 1.2 | cell viability (HCI11): 27.8 | cell viability (HCI13): 47.1 ± 3.2 | cell viability (HCI16): 32.1 | cell viability (UCD52 [2]): 31.4 ± 6.4 | cell viability (WHIM2 [3]): 29.3 ± 9.9 | cell viability (WHIM30 [8]): 44.7 ± 14

COc1ccc2cc(CCC(C)=O)ccc2c1 [Nabumetone]
cell viability (HCI01 [1]): 170 ± 32 | cell viability (HCI03): 172 | cell viability (HCI09): 200 ± 62 | cell viability (HCI11): 141 | cell viability (HCI13): 199 ± 10 | cell viability (HCI16): 136 | cell viability (UCD52 [2]): 151 ± 25 | cell viability (WHIM2 [3]): 117 ± 11

CCN(CC)C(=O)C1(c2ccccc2)CC1CN.Cl (stereo not drawn) [Milnacipran HCl]
cell viability (HCI01 [1]): 68.6 ± 44 | cell viability (HCI03): 137 | cell viability (HCI09): 96.4 ± 9.2 | cell viability (HCI11): 98.1 | cell viability (HCI13): 127 ± 14 | cell viability (HCI16): 105 | cell viability (UCD52 [2]): 86.4 ± 1.7 | cell viability (WHIM2 [3]): 93.8 ± 47

CC(C)c1nc(N(C)S(C)(=O)=O)nc(-c2ccc(F)cc2)c1C=CC(O)CC(O)CC(=O)[O-].CC(C)c1nc(N(C)S(C)(=O)=O)nc(-c2ccc(F)cc2)c1C=CC(O)CC(O)CC(=O)[O-].[Ca+2] (stereo not drawn) [Rosuvastatin Calcium]
cell viability (HCI01 [4]): 96.2 | cell viability (UCD52 [5]): 83.1 | cell viability (WHIM2 [6]): 83.4 | cell viability (WHIM30 [7]): 84.8 | cell viability (HCI01 [1]): 109 ± 2.8 | cell viability (HCI03): 115 | cell viability (HCI09): 112 ± 44 | cell viability (HCI13): 126 ± 30 | cell viability (HCI16): 117 | cell viability (UCD52 [2]): 50.8 ± 4.2 | cell viability (WHIM2 [3]): 44.1 ± 6.8 | cell viability (WHIM30 [8]): 88.4 ± 11

OCCN1CC(O)C(O)C(O)C1CO (stereo not drawn) [Miglitol]
cell viability (HCI01 [1]): 68.9 ± 43 | cell viability (HCI03): 136 | cell viability (HCI09): 99.2 ± 8.7 | cell viability (HCI11): 92.4 | cell viability (HCI13): 113 ± 0.17 | cell viability (HCI16): 116 | cell viability (UCD52 [2]): 86.2 ± 7.9 | cell viability (WHIM2 [3]): 95.7 ± 50

CCCNC(C)C(=O)Nc1ccccc1C (stereo not drawn) [Prilocaine]
cell viability (HCI01 [1]): 77.2 ± 50 | cell viability (HCI03): 145 | cell viability (HCI09): 102 ± 1.6 | cell viability (HCI11): 92 | cell viability (HCI13): 119.7 ± 0.81 | cell viability (HCI16): 108 | cell viability (UCD52 [2]): 79.7 ± 1.1 | cell viability (WHIM2 [3]): 98.7 ± 19

CNC(=O)C(Cc1c[nH]c2ccccc12)NC(=O)C(CC(=O)NO)CC(C)C (stereo not drawn)
cell viability (HCI01 [1]): 141 ± 3.8 | cell viability (HCI03): 116 | cell viability (HCI09): 88.9 ± 9.2 | cell viability (HCI11): 129 | cell viability (HCI13): 92.5 ± 5.4 | cell viability (HCI16): 140 | cell viability (UCD52 [2]): 126 ± 16 | cell viability (WHIM2 [3]): 105 ± 14

CC(C)CC(NC(=O)C(CCc1ccccc1)NC(=O)CN1CCOCC1)C(=O)NC(Cc1ccccc1)C(=O)NC(CC(C)C)C(=O)C1(C)CO1 (stereo not drawn) [Carfilzomib (PR-171)]
cell viability (HCI01 [4]): 29.2 | cell viability (UCD52 [5]): 16.6 | cell viability (WHIM2 [6]): 43.9 | cell viability (WHIM30 [7]): 22.9 | cell viability (HCI01 [1]): 32.3 ± 3.5 | cell viability (HCI09): 25.7 ± 4.7 | cell viability (HCI11): 55.9 | cell viability (HCI13): 32.9 ± 4.7 | cell viability (HCI16): 38.9 | cell viability (UCD52 [2]): 64.4 ± 11 | cell viability (WHIM2 [3]): 26.4 ± 11 | cell viability (WHIM30 [8]): 68.8 ± 2.6

— the supplement of paper PMC6992640
